{"source": "PubChem BioAssay (NCI)", "note": "About 83,000 compounds went through this panel and 20% of them were active in at least one assay; those are over-represented in the sample as a whole.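 Note: values are percent growth. 100 is the growth of untreated cells, values between 100 and 0 indicate rising inhibition; between -100 and 0 indicates cell death.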 Active and inactive are the calls of the source.", "data": [{"test_system": "HL-60(TB) leukemia", "assay": "NCI-60 one-dose screen, 48 h (100 = growth as untreated, 0 = no growth, -100 = all killed)", "settings": "10 µM unless noted", "protocol": "Growth inhibition of the HL-60(TB) human tumor cell line is measured as a screen for anti-cancer activity. Cells are grown in 96 well plates and exposed to the test compound for 48 hours. Compounds are tested at a single concentration, which is 10^-5 M for most compounds. The reported endpoint is percent growth (GI% or GIPRCNT), where numbers from 0 - 100% represent growth inhibition, and numbers from -100% - 0 represent cell death. For example, a value of 40 represents 60% growth inhibition. A value of 0 means no net growth occurred over the course of the experiment. A value of -40 indicates 40% of cells at the beginning of the experiment died by the end of the experiment. A value of -100 means all cells are dead at the end of the experiment.\nNCI-60 Human Tumor Cell Lines Screen was performed using the standard one-dose NCI protocol, which is described in more detail at https://dtp.cancer.gov/discovery_development/nci-60/default.htm.\nCompounds with GIPRCNT values below 10 were considered active. Activity score was based on GIPRCNT using the following formula: […]\nScore is 0 for GIPRCNT values of 100 or above, 50 for GIPRCNT values of 0, and 100 for GIPRCNT values of -100.", "values": [{"compound": "COC(=O)[C@@H](C)C[C@H](Cc1ccccc1)NC(=O)c1csc([C@@H](C[C@H](C(C)C)N(C)C(=O)[C@@H](NC(=O)[C@H]2CCCCN2C)c2ccc(F)cc2)OC(C)=O)n1", "growth": "-42.6% (active)"}, {"compound": "CC[C@H](C)[C@H](NC(=O)c1nccn1C)C(=O)N(C)[C@H](C[C@@H](OC(C)=O)c1nc(C(=O)N[C@@H](Cc2ccccc2)C[C@H](C)C(=O)OC)cs1)C(C)C", "growth": "-43.5% (active)"}, {"compound": "O=[N+]([O-])c1ccc(OP(=O)(CCl)N(CCCl)CCCl)cc1", "note": "(stereo not given)", "growth": "94.4% (inactive)"}, {"compound": "CN1C(=O)N[C@H]2[C@@H]3NC(=O)c4ccc(Br)n4[C@@H]3C[C@]21O", "growth": "-20% (active)"}, {"compound": "CCOC(=O)[C@@H](C)C[C@H](Cc1ccccc1)NC(=O)c1csc([C@@H](C[C@H](C(C)C)N(C)C(=O)[C@@H](NC(=O)[C@H]2CCCCN2C)C(C)(C)C)OC(C)=O)n1", "growth": "-33.2% (active)"}, {"compound": "CCOC(=O)CCN(C)C1=Nc2ccc(Cl)cc2C(c2ccccc2)=[N+]([O-])C1", "growth": "91.3% (inactive)"}, {"compound": "CCOC(=O)CCC(NC(=O)C(Cc1ccc(N(CCCl)CCCl)cc1)NC=O)C(=O)OCC", "note": "(stereo not given)", "growth": "9.37% (active)"}, {"compound": "CC[C@H](C)[C@H](NC(=O)[C@H]1CCCCN1C)C(=O)N(C)[C@H](C[C@@H](OC(C)=O)c1cccc(C(=O)N[C@@H](Cc2ccccc2)C[C@H](C)C(=O)O)n1)C(C)C", "growth": "-40% (active)"}, {"compound": "CC(C)=CCC[C@H](C(=O)O)[C@@H]1CC[C@]2(C)C3=C(CC[C@@]12C)[C@@]1(C)CC[C@H](O)C(C)(C)[C@@H]1CC3", "growth": "85.1% (inactive)"}, {"compound": "C1CCC([PH+](C2CCCCC2)C2CCCCC2[PH+](C2CCCCC2)C2CCCCC2)CC1.[Au].[CH-]1CCCCC1CC1CCCC[N-]1", "note": "(stereo not given)", "growth": "-32.3% (active)"}, {"compound": "COC(=O)[C@@H](C)C[C@H](Cc1ccccc1)NC(=O)c1nc([C@@H](C[C@H](C(C)C)N(C)C(=O)[C@@H](NC(=O)[C@H]2CC(=O)CCN2C)C(C)C)OC(C)=O)sc1C(C)C", "growth": "-36.7% (active)"}, {"compound": "CCOC(=S)S[C@H]1C[C@@H]2[C@H](CC[C@]3(C)C(=O)CC[C@@H]23)[C@@]2(C)CCC(=O)C=C12", "growth": "101% (inactive)"}, {"compound": "COC(=O)[C@@]1(C)CC[C@]2(C)CC[C@]3(C)C4=CC=C5C(=CC(=O)C(O)=C5C)[C@]4(C)CC[C@@]3(C)[C@@H]2C1", "growth": "-53.1% (active)"}, {"compound": "C/C(=C\\c1ccn(-c2ccc(N)cc2C(F)(F)F)n1)[C@@H]1C[C@@H]2O[C@]2(C)CCC[C@H](C)[C@H](O)[C@@H](C)C(=O)C(C)(C)[C@@H](O)CC(=O)O1", "growth": "-0.118% (active)"}, {"compound": "Cc1c(O)c(CN(CCCl)CCCl)cc(CN(CCCl)CCCl)c1O", "growth": "47.1% (inactive)"}, {"compound": "O=C(CC1(O)C(=O)Nc2ccc(Br)cc21)c1ccc(C(=O)NCC2CCC3(CC2)OOC2(CCCCC2)OO3)cc1", "note": "(stereo not given)", "growth": "-39.2% (active)"}, {"compound": "Clc1cccc(Cl)c1Cl", "growth": "99.6% (inactive)"}, {"compound": "CC(C)(C)C(=O)OCOP(=O)(NCc1ccccc1)C1CCCN(O)C1=O", "note": "(stereo not given)", "growth": "52.2% (inactive)"}, {"compound": "COC(=O)C12CC(NC(=O)c3csc([C@@H](C[C@H](C(C)C)N(C)C(=O)[C@@H](NC(=O)[C@H]4CCCCN4C)C4CC4)OC(C)=O)n3)(C1)C2", "growth": "-44% (active)"}, {"compound": "C/C(Cc1ccc(Cl)cc1)=C(\\c1ccc(OCCN2CCOCC2)cc1)c1ccc(OC(=O)Cc2ccccc2)cc1", "growth": "100% (inactive)"}, {"compound": "CN1CC(=O)N(O)C1(C)c1cccnc1", "note": "(stereo not given)", "growth": "92.2% (inactive)"}, {"compound": "CC1=C2[C@@H](CC1)[C@]1(C)O[C@@](C(C)C)(C[C@H]1O)[C@H]2OC(=O)C1CC1c1ccccc1", "note": "(stereo not given in full)", "growth": "80.5% (inactive)"}, {"compound": "CN(C)CCCOc1ccc2c(c1)c(C(=O)C(=O)NCCO)cn2Cc1ccccc1", "growth": "106% (inactive)"}, {"compound": "CCC(CC)CC1(C)CC2(C)CCOC2OO1", "note": "(stereo not given)", "growth": "111% (inactive)"}, {"compound": "O=C1CC2(CC3(Cl)C(Cl)=C(Cl)C2(Cl)C3(Cl)Cl)C(=O)O1", "note": "(stereo not given)", "growth": "97.1% (inactive)"}, {"compound": "CN1C(=O)C23CC4(C56CC78SSC(CO)(C(=O)N7C5Nc5ccccc56)N(C)C8=O)c5ccccc5NC4N2C(=O)C1(CO)SS3", "note": "(stereo not given)", "growth": "-63.1% (active)"}, {"compound": "CC1(C)N=C(N)N=C(N)N1c1ccc(CCCCc2ccc(Cl)c(S(=O)(=O)F)c2)c(Cl)c1", "growth": "-43.9% (active)"}, {"compound": "C=C1[C@@H](C)[C@H]2[C@H](Cc3ccccc3)NC(=O)[C@]23[C@@H](O)/C=C/[C@@](C)(O)C(=O)[C@@H](C)C/C=C/[C@H]3[C@@H]1O", "growth": "73.4% (inactive)"}, {"compound": "Nc1c(F)cc(-c2nc3cc(F)ccc3[se]2)cc1F", "growth": "83.5% (inactive)"}, {"compound": "CC[C@H](NC(=O)[C@H]1CCCCN1C)C(=O)N(C)[C@H](C[C@@H](OC(C)=O)c1nc(C(=O)N[C@@H](Cc2ccccc2)C[C@H](C)C(=O)O)cs1)C(C)C", "growth": "-21.5% (active)"}, {"compound": "Cc1c(C)c([N+](=O)[O-])c(C)c(C)c1[N+](=O)[O-]", "growth": "109% (inactive)"}, {"compound": "O=C1CCC2(O)[C@@H]3Cc4ccc(O)c5c4[C@]2(CCN3Cc2ccoc2)C1O5", "note": "(stereo not given in full)", "growth": "95% (inactive)"}, {"compound": "CC12CCC3C(C=CC4=C(N)C(=O)CCC43C)C1CCC2=O", "note": "(stereo not given)", "growth": "52.5% (inactive)"}, {"compound": "N/C(=N\\N=C\\c1ccc(-c2ccccc2)cc1)N[N+](=O)[O-]", "growth": "-16.2% (active)"}, {"compound": "CN1C(=O)C(=Cc2cn(CCCCCCn3c4ccccc4c(=O)c4ccccc43)c3ccccc23)C(=O)N(C)C1=O", "growth": "79.3% (inactive)"}, {"compound": "CC12CCC3C(CCC4=CC(=O)CCC43CF)C1CCC2=O", "note": "(stereo not given)", "growth": "113% (inactive)"}, {"compound": "CC1(C)[C@H](O)[C@H](F)C[C@@]2(C)Oc3ccc(C(=O)Nc4ccc5c(c4)NC(=O)C54CCN(CCCCC#N)CC4)cc3C[C@H]12", "growth": "30.5% (inactive)"}, {"compound": "CC[C@]12C=CCN3CC[C@@]4(c5ccc(OC)cc5N(C)[C@H]4[C@@](O)(C(=O)OC)[C@@H]1OC(=O)CCCC[P+](c1ccccc1)(c1ccccc1)c1ccccc1)[C@@H]32", "growth": "-63.5% (active)"}, {"compound": "COc1ccc2nc(NC(=O)COc3cc(/C=C\\c4cc(OC)c(OC)c(OC)c4)ccc3OC)sc2c1", "growth": "25% (inactive)"}, {"compound": "C=CC12CCN(CC1)C(C(O)c1ccnc3ccc(OC)cc13)C2", "note": "(stereo not given)", "growth": "60.7% (inactive)"}]}]}
